Entries with a potency or affinity are not part of this list.

The Inhibition is the change of the read-out against control, counted positive when it falls.

In this assay the test system is Staphylococcus aureus. The following applies: Concentration 20 uM; ASSAY_TEST Inhibition of Bacterial Growth; detection method Absorption (OD600); MEDIA CAMHB; plate type 384well; NBS; CORNING #3640; time 18 hr.
Turning to `C[C@]12CC[C@H]3[C@@H](CCC4=CC(=O)CC[C@@H]43)[C@@H]1CC[C@@H]2O` [NANDROLONE], the Inhibition is listed as -0.13%. The value for `CC[C@@H](C(N)=O)N1CCCC1=O` was 18.53%; that for `Cc1ccnc2c1NC(=O)c1cccnc1N2C1CC1` [NEVIRAPINE] was 12.92%; that for `O=C(O[C@@H]1Cc2c(O)cc(O)cc2O[C@@H]1c1cc(O)c(O)c(O)c1)c1cc(O)c(O)c(O)c1` [EPIGALOCATECHIN GALLATE] was 13.39%. Under `COc1ccc2[nH]cc(C3=CCNCC3)c2c1.COc1ccc2[nH]cc(C3=CCNCC3)c2c1.O=C(O)CCC(=O)O` stands 16.86%; under `CN1C(=O)COc2c(C(=O)NC3CN4CCC3CC4)cc(Cl)cc21.Cl` (centres undefined), 14.32%; under `CCCCCNC(=N)N/N=C/c1c[nH]c2ccc(OC)cc12.O=C(O)/C=C\C(=O)O` [TEGASEROD MALEATE], 22.85%. The value for `CC(C)c1cccc(C(C)C)c1O` [PROPOFOL] was -2.39%; that for `CN/C(=N\CCSCc1nc[nH]c1C)NC#N` [CIMETIDINE] was 12.6%; that for `CN1CCN(C(=O)O[C@H]2c3nccnc3C(=O)N2c2ccc(Cl)cn2)CC1` [ESZOPICLONE] was -7.93%.

`COc1cc(N)c(Cl)cc1C(=O)NC1CN2CCC1CC2.Cl.O` (centres undefined) [ZACOPRIDE HYDROCHLORIDE]: the Inhibition was -3.02%. With `CCC1(c2ccc(N)cc2)CCC(=O)NC1=O` (centres undefined) [AMINOGLUTETHIMIDE], the Inhibition was -4.21%. Consider `CCOC(=O)C1=C(COCCN)NC(C)=C(C(=O)OC)C1c1ccccc1Cl` (centres undefined) [AMLODIPINE], for which the Inhibition is given as -19.31%. Under `CC(NC(C)(C)C)C(=O)c1cccc(Cl)c1.Cl` (centres undefined) [BUPROPION HYDROCHLORIDE] stands -23.91%. Under `CC(COc1ccccc1)N(CCCl)Cc1ccccc1.Cl` (centres undefined) [PHENOXYBENZAMINE HYDROCHLORIDE] stands 12.58%; under `CCOC(=O)C1(c2ccccc2)CCN(CCC(C#N)(c2ccccc2)c2ccccc2)CC1.Cl` [DIPHENOXYLATE HYDROCHLORIDE], 14.18%; under `CCOC(=O)c1cncn1[C@H](C)c1ccccc1` [ETOMIDATE], 11.17%. For `C[N+]1(CCC(C(N)=O)(c2ccccc2)c2ccccc2)CCCCC1.[Br-]` [FENPIVERINIUM BROMIDE], the Inhibition is 4.81%. The value for `CC(=O)CC(c1ccccc1)c1c([O-])c2ccccc2oc1=O.[Na+]` (centres undefined) [WARFARIN SODIUM] was 12.98%; that for `c1ccc(Cn2ccnc2)cc1` was 13.36%; that for `COC(=O)C1=C(C)NC(C)=C(C(=O)OC)C1c1ccccc1[N+](=O)[O-]` [NIFEDIPINE] was 16.67%.

With `N=C(NCc1ccc(Cl)cc1)SCCCc1c[nH]cn1` [CLOBENPROPIT], the Inhibition was -4.61%. As to `Cl.Cl.OCCN1CCN(CCCN2c3ccccc3Sc3ccc(C(F)(F)F)cc32)CC1` [FLUPHENAZINE HYDROCHLORIDE], the Inhibition is 12.42%. Under `CC1CCC[C@H](O)CCCCCc2cc(O)cc(O)c2C(=O)O1` (some centres undefined) stands 10.2%; under `Nc1nc2ccc(Cl)cc2c2nc(-c3ccco3)nn12` [CGS-15943], 11.02%. For the compound `C#C[C@]1(OC(C)=O)CC[C@H]2[C@@H]3CCC4=CC(=O)CC[C@@H]4[C@H]3CC[C@@]21C` [NORETHINDRONE ACETATE], the Inhibition was determined as 11.13%.

Turning to `c1ccc2c3c([nH]c2c1)CNCC3` [TRYPTOLINE], the Inhibition is 7.42%. Under `CC(=O)[C@H]1CC[C@H]2[C@@H]3CCC4=CC(=O)CC[C@]4(C)[C@H]3CC[C@]12C` [PROGESTERONE] stands 12.63%; under `CC(C(=O)O)c1ccc(-c2ccccc2)c(F)c1` (centres undefined) [FLURBIPROFEN], 10.54%; under `CC(C)N(CCC(C(N)=O)(c1ccccc1)c1ccccn1)C(C)C.O=P(O)(O)O` (centres undefined) [DISOPYRAMIDE PHOSPHATE], 5.5%. The value for `CN(C)CCc1c[nH]c2ccc(C[C@H]3COC(=O)N3)cc12` [ZOLMITRIPTAN] was 3.79%.

In the case of `CN(C)CCc1c[nH]c2ccc(Cn3cncn3)cc12.O=C(O)c1ccccc1` [RIZATRIPTAN BENZOATE], the Inhibition was 12.43%.

Turning to `NS(=O)(=O)c1cc(C2(O)NC(=O)c3ccccc32)ccc1Cl` (centres undefined) [CHLORTHALIDONE], the Inhibition is recorded as 15.62%.

`Cn1c(=O)c2nc[nH]c2n(C)c1=O.O` [THEOPHYLLINE]: the Inhibition is -24.23%.

The values above are taken from ChEMBL document CHEMBL4513141, “CO-ADD screening of NIH (USA) - Clinical Collection” (2021).
